# Assay results reported in PubChem BioAssay (NCI).
# The panel holds about 83,000 compounds, 20% with a hit somewhere; the sample as a whole holds those more often.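 In brief: 96-well plates, 48 h treatment, single concentration, percent growth endpoint.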 Activity calls are given as the source filed them. The calls were made as follows: active = growth percent below 10; inactive = the rest.
# Test system: HL-60(TB) leukemia
# Assay: NCI-60 one-dose screen, 48 h (100 = growth as untreated, 0 = no growth, -100 = all killed)
# Conditions: 10 µM unless noted
row,Compound,growth
1,N[C@@H](CC/[N+]([O-])=N/O)C(=O)O,110% (inactive)
2,O=C(N/N=C\c1ccccc1O)C1CC1,101% (inactive)
3,Cc1ccc(Nc2nccc(N(C)c3ccc4c(C)n(C)nc4c3)n2)cc1S(N)(=O)=O,5.08% (active)
4,CNC(C)[C@H]1CCC2C3CC=C4C(=O)[C@@H](NC(=O)C=C(C)C)CC[C@]4(C)C3CC[C@@]21C (stereo not given in full),-67% (active)
5,COCCn1cc(-c2csc(-c3c[nH]c4ccc(F)cc34)n2)c2cccnc21,13.9% (inactive)
6,CCCCNC(=O)c1cc([N+](=O)[O-])cc(C2CCCCC2)c1O,19.8% (inactive)
7,O=S(=O)(NCCNc1nccc(-c2c(-c3cccc(O)c3)nc3occn23)n1)c1ccc(Br)cc1,18% (inactive)
8,CCOC(=O)Cc1cc(Br)c(OCc2ccccc2)c(Br)c1,71.7% (inactive)
9,CCN1C(=S)N(CC)C2C1NC(=S)N2/N=C/C=C/c1ccccc1 (stereo not given),-22.2% (active)
10,COC(=O)[C@@H]1CCCN1C(=O)[C@@H]1CCCN1C(=O)[C@@H](Cc1c[nH]c2ccccc12)NC(=S)Nc1cc(C(F)(F)F)cc(C(F)(F)F)c1,11.1% (inactive)
11,CC(=O)OC1CC2C3CCC4C[C@@H](NC(=O)C=C(C)C)CC[C@]4(C)C3CC[C@]2(C)[C@H]1C(C)N(C)C (stereo not given in full),-49.6% (active)
12,CCCCCN1C=C/C(=C\C(=O)N(C)c2ccccc2Br)c2ccccc21,76.9% (inactive)
13,O=c1ccc2nc(-c3ccccc3)nn(-c3ccccc3)c-2c1,-45.5% (active)
14,CC1Cc2c(N(C)C)ncnc2N(C)c2ccc(Cl)cc21 (stereo not given),-7.29% (active)
15,CCN(CC)CCCNc1cc(OC)cc2nc3cc(Cl)ccc3nc12,-9.05% (active)
16,Brc1cccc(-c2nc(-c3ccc4c(c3)OCCO4)co2)c1,29.1% [25 µM] (inactive)
17,S=C(N/N=C/c1ccccn1)Nc1ccccn1,-13.7% (active)
18,CCN1C(=O)N(CC)C2C1NN=c1s/c(=C\c3cc4ccccc4[nH]3)c(=O)n12 (stereo not given),-62% (active)
19,CC(C)(C)c1cc(/C=N/NC(=O)c2ccccc2NC(=O)c2cccs2)c(O)c(C(C)(C)C)c1,14.1% (inactive)
20,CNC(=O)c1c(NC(=O)c2ccc(C(C)C)cc2)sc2c1CCC(=O)C2,-13.9% (active)

row,Compound,growth
1,Cc1ccc(SC2c3ccc(C)cc3Oc3nc(N)c(C#N)c(N)c32)cc1 (stereo not given),-6.43% (active)
2,COc1ccc(NC(=O)c2ccc(Cl)cc2Cl)cc1,103% (inactive)
3,O=[N+]([O-])c1ccc(C(c2ccccc2)c2ccccc2)cc1,79.3% (inactive)
4,COc1cc2nc(-c3cnc(N(C)C)nc3)nc(NC3CCN(Cc4ccccc4)CC3)c2cc1OC,-52.3% (active)
5,C=C(C)[C@@H]1CC[C@]2(COC3CCCCO3)CC[C@]3(C)[C@H](CC[C@@H]4[C@@]5(C)C=C(C=O)C(=O)C(C)(C)[C@@H]5CC[C@]43C)[C@@H]12 (stereo not given in full),-25.8% (active)
6,COc1cccc(C2CC(=O)Nc3c2c(C)nn3-c2nc3ccccc3[nH]2)c1OC (stereo not given),18.9% (inactive)
7,Fc1ccc(CNc2c3ccccc3nc3ccccc23)cc1F,34.5% (inactive)
8,CN1CCN(Cc2ccc(NC(=O)c3cncc(C#Cc4c(N)ncc5cc(F)ccc45)c3)cc2C(F)(F)F)CC1,-46.2% (active)
9,CCNC(=O)Oc1ccc(/C(=C(\C)c2ccccc2)c2ccc(OCCN(CC)CC)cc2)cc1,52.5% (inactive)
10,O=[N+]([O-])c1ccc(-c2cc3c(Nc4ccc(Sc5nc6ccccc6s5)c(Cl)c4)ncnc3s2)cc1,21.6% (inactive)
11,N#C/C(=C1C=C/C(=N/O)C(Br)=C/1)c1ccccc1,-20.5% (active)
12,CCO/C=N/S(=O)(=O)c1cc2c(cc1Cl)NC=NS2(=O)=O,112% (inactive)
13,CCOC(=O)c1c(-c2ccc(OC)cc2)c(C#N)c2c(C#N)c(N)nn2c1N,-40.4% (active)
14,CC(=O)OCCC/C(=C/c1cc2ccccc2c2ccccc12)[N+](=O)[O-],-52.1% (active)
15,C/C(=N\NC(=O)CSc1nc2ccccc2c(=O)n1CCc1ccc(S(N)(=O)=O)cc1)c1ccccn1,33.8% (inactive)
16,Oc1nc(NCc2ccccc2)sc1/C=C1\C=Nc2ncccc21,36.4% (inactive)
17,CC1=C2[C@@H](CC1)[C@]1(C)O[C@@](C(C)C)(C[C@H]1OC(=O)[C@H](C)O)[C@H]2OC(=O)/C=C/c1ccccc1,89.1% (inactive)
18,COc1cc(-c2ccc3cc(OC)c(OC)c(OC)c3c2)cc(OC)c1OC,67.4% (inactive)
19,C[C@@H]1N=C(c2ccc(Cl)cc2Cl)Nc2nc3ccccn3c2C1=O,0.461% (active)
20,COc1cc(C(=O)NNC(=O)c2ccccc2O)cc(OC)c1OC,80.4% (inactive)
